The results in this text go back to PubChem BioAssay (NCI).

Structures are written as SMILES. About 79,000 compounds went through this panel and 15% of them were active in at least one assay; those are over-represented in the sample as a whole. Unmarked numbers belong to inactive results. The source made the active and inactive calls. Cut-off read from the data, not from the text of the source: active = growth inhibition above about 70%; inactive = the rest.

The test in a line: NCI Yeast Anticancer Drug Screen. Data for the rad18 strain (AID 177). The settings on record: S. cerevisiae rad18 mutant growth inhibition, stronger effect = higher value. As for the experimental part: Growth inhibition of yeast strains with defined genetic alterations is measured as a screen for potential anti-cancer activity. Selected strains with alterations in DNA damage repair or cell cycle control were exposed to compounds and growth inhibition was measured relative to vehicle treated controls. The strain used in this assay is rad18

For `O=[N+]([O-])c1ccc2nnnn2c1`, the growth inhibition runs as follows: (at 1.2 µM) 1%; (at 3.7 µM) 2%; (at 11.0 µM) -2%; (at 33.0 µM) 25%; (at 100.0 µM) 55%.
The matching figures for `CC[N+]1(C)CCC(O)(/C=C/c2ccc(Cl)c(Cl)c2)C(C(=O)/C=C/c2ccc(Cl)c(Cl)c2)C1` (stereo not given): 29%, 77% (active), 99% (active), 99% (active) and 99% (active).
As to `COc1cc(NCCCCCNC(C)C)c2ncccc2c1Cl`, the growth inhibition was -1% (at 1.2 µM); -4% (at 3.7 µM); -1% (at 11.0 µM); 5% (at 33.0 µM); 13% (at 100.0 µM).
With `OC(c1ccc(Br)cc1)(c1cccs1)C1CC1` (stereo not given), the growth inhibition (at 1.2 µM) was 1%; the growth inhibition (at 3.7 µM) was 24%; the growth inhibition (at 11.0 µM) is 54%; the growth inhibition (at 33.0 µM) was 94% (active); the growth inhibition (at 100.0 µM) was 91% (active).
Turning to `O=C1C(C(O)(C(F)(F)F)C(F)(F)F)CCC1C(O)(C(F)(F)F)C(F)(F)F` (stereo not given), the growth inhibition (at 1.2 µM) is 4%; the growth inhibition (at 3.7 µM) is 6%; the growth inhibition (at 11.0 µM) is 3%; the growth inhibition (at 33.0 µM) is -2%; the growth inhibition (at 100.0 µM) is 11%.
As to `Cc1cnccc1N=Nc1ccc(N(C)C)cc1`, the growth inhibition is -4% (at 1.2 µM); -4% (at 3.7 µM); 9% (at 11.0 µM); 25% (at 33.0 µM); 30% (at 100.0 µM).
Take `COc1ccc2c(C)cc(N/N=C/c3sccc3C)nc2c1`: the growth inhibition by setting is: (at 1.2 µM) 3%; (at 3.7 µM) -4%; (at 11.0 µM) 6%; (at 33.0 µM) 85% (active); (at 100.0 µM) 70% (active).
As to `CCC1SC(=S)N(c2ccc(Cl)cc2)C1=O` (stereo not given), the growth inhibition runs as follows: (at 1.2 µM) -8%; (at 3.7 µM) -10%; (at 11.0 µM) -3%; (at 33.0 µM) 48%; (at 100.0 µM) 87% (active).
